Drawing on PubChem BioAssay (Tox21), this text covers Potency and outcome for 8 molecules.

Assay [1] in a line: qHTS assay to identify aromatase inhibitors - cell viability counter screen (AID 743084;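 note: cells stimulated with testosterone during compound exposure; nearly all actives have a fitted effect of over 55% in size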). (In general: In qHTS, concentration-response curves come from the screen itself.)
In assay [2] the target is Aryl hydrocarbon receptor (Homo sapiens) (UniProt P35869). The assay can be described thus: qHTS assay to identify small molecule that activate the aryl hydrocarbon receptor (AhR) signaling pathway (AID 743085).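 For activation: HG2L7.5c1 human HepG2 liver cells with stably integrated DRE-driven firefly reporter; series mostly up to about 70 µM.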 Note: nearly all actives have a fitted effect of over 15% in size. Note: potency is the fitted concentration of half-maximal effect. The essentials: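 AhR agonist activity is inferred from enhanced light output of a DRE-controlled firefly luciferase reporter in HepG2 cells, measured with ONE-Glo following 24 h treatment at 37C.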

For assay [3], the target named is Peroxisome proliferator-activated receptor gamma (Homo sapiens) (UniProt P37231). The experiment in a line: qHTS assay to identify small molecule antagonists of the peroxisome proliferator-activated receptor gamma (PPARg) signaling pathway (AID 743191; calls by dose curve; note: series mostly up to about 63 µM; nearly all actives have a fitted effect of over 30% in size). In short, it runs like this:
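GeneBLAzer PPARg UAS-bla HEK293H cells carrying a UAS-driven beta-lactamase reporter were plated at 3000 cells/well, preincubated 5 h at 37C, then given compound for 17 h at 37C; LiveBLAzer B/G FRET substrate was read after 1 h at room temperature.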

Assay [4] can be described thus: qHTS assay to identify small molecule antagonists of the peroxisome proliferator-activated receptor gamma (PPARg) signaling pathway - cell viability counter screen (AID 743194). Note: nearly all actives have a fitted effect of over 55% in size. The essentials: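 PPARg-UAS-bla HEK293H cells were plated, rested 5 h at 37 C, then treated with compounds plus rosiglitazone (50 nM final) for 17 h at 37 C; viability was then read by CellTiter-Glo luminescence after 30 min at room temperature.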

Assay [5] is described as follows: qHTS assay for small molecule agonists of the antioxidant response element (ARE) signaling pathway - cell viability counter screen (AID 743203; calls by dose curve; note: nearly all actives have a fitted effect of over 55% in size). In short, it runs like this: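 Viability counter screen: stably transfected ARE-bla HepG2 line, 16 hrs compound exposure at 37C/5% CO2, ATP-based CellTiter-Glo luminescence measured in the reporter wells.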
Assay [6] in a line: qHTS assay for small molecule activators of the heat shock response signaling pathway - cell viability counter screen (AID 743209). Note: nearly all actives have a fitted effect of over 50% in size. The essentials: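 Viability of HSE-bla HeLa cells is measured with CellTiter-Glo in the wells already used for the reporter read. Compound exposure lasts 5 h at 37 C, and luminescence is read after 30 min at room temperature.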
Assay [7] is described as follows: qHTS assay for small molecule activators of the heat shock response signaling pathway (AID 743210; active = well fitted activation curve with a large enough effect in the signal ratio in the repeat runs, with a control signal flat, not every such curve was filed as active; the % refers to the signal ratio;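 note: HeLa cells with beta-lactamase reporter driven by heat shock elements; series mostly up to about 63 µM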). In short, it runs like this:
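Activation of heat shock element-controlled beta-lactamase expression is measured in HeLa cells by LiveBLAzer FRET fluorescence, with compound exposure lasting 5 h at 37 C and substrate loading 2.5 h at room temperature.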

Assay [8] in a line: qHTS assay to identify small molecule agonists of the peroxisome proliferator-activated receptor delta (PPARd) signaling pathway - cell viability counter screen (AID 743211). Note: nearly all actives have a fitted effect of over 55% in size. Note: potency is the fitted concentration of half-maximal effect. The essentials: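 qHTS cell viability: PPARd-bla HEK293H; 17 h cpd, 37C; CellTiter-Glo, luminescence at 30 min RT.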
Assay [9] addresses Peroxisome proliferator-activated receptor delta (Homo sapiens) (UniProt Q03181). The experiment in a line: qHTS assay to identify small molecule agonists of the peroxisome proliferator-activated receptor delta (PPARd) signaling pathway (AID 743212; calls by dose curve). The essentials: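 Cells expressing a UAS-driven beta-lactamase reporter (PPARd-bla HEK293H) were given test compounds after a 5 h settle and kept at 37 C. Reporter activity was then measured as FRET fluorescence using LiveBLAzer B/G substrate.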

Assay [10] in a line: qHTS assay to identify small molecule antagonists of the peroxisome proliferator-activated receptor delta (PPARd) signaling pathway - cell viability counter screen (AID 743213). Note: nearly all actives have a fitted effect of over 50% in size. The essentials:
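HEK293H cells with the PPARd UAS-bla reporter, co-treated 17 h at 37 C with compounds and L165041 (300 nM final), were lysed with CellTiter-Glo. Luminescence indicated viable cell content.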

For assay [11], the target named is Bile acid receptor (Homo sapiens) (UniProt Q96RI1). The experiment in a line: qHTS assay to identify small molecule antagonists of the farnesoid-X-receptor (FXR) signaling pathway (AID 743217; active = well fitted inhibition curve with a large enough effect in the signal ratio in the repeat runs, not every such curve was filed as active; the % refers to the signal ratio). The essentials:
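Screen of the Tox21 10K library in quantitative HTS format using FXR-UAS-bla HEK 293T reporter cells. Agonist chenodeoxycholic acid, 50 uM final, added with compounds; 16 h incubation at 37 °C; beta-lactamase FRET fluorescence measured.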

The target is the same in assay [12]. The experiment in a line: qHTS assay to identify small molecule agonists of the farnesoid-X-receptor (FXR) signaling pathway (AID 743220; active = well fitted activation curve with a large enough effect in the signal ratio in the repeat runs, not every such curve was filed as active; the % refers to the signal ratio). The essentials: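 FXR-UAS-bla HEK 293T cells carrying a UAS-driven beta-lactamase reporter were plated for 5 h at 37C/5% CO2, then exposed to DMSO-dissolved Tox21 10K compounds for 16 h at 37C. A LiveBLAzer B/G FRET substrate was loaded for 2 h at room temperature before fluorescence reading.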

Assay [13] is described as follows: qHTS assay to identify small molecule antagonists of the farnesoid-X-receptor (FXR) signaling pathway - cell viability counter screen (AID 743221; active = well fitted cell-killing curve with a large enough effect in the repeat runs, not every such curve was filed as active; note: nearly all actives have a fitted effect of over 50% in size; note: potency is the fitted concentration of half-maximal effect). The essentials: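 After a 5 h settling period, FXR-bla HEK 293T cells receive compound and chenodeoxycholic acid (50 uM final) and incubate 16 h at 37 C; CellTiter-Glo luminescence, read after 30 min at room temperature, reports cell viability.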

A short description of assay [14]: qHTS assay to identify small molecule that activate the aryl hydrocarbon receptor (AhR) signaling pathway - cell viability counter screen (AID 743086).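 Note: HepG2 liver cells carrying the AhR DRE luciferase reporter; series mostly up to about 70 µM; nearly all actives have a fitted effect of over 45% in size.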 In short, it runs like this:
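HepG2-AhR-luc (HG2L7.5c1) cells, 4000/well, were preincubated 5 h at 37C, exposed to compound in qHTS format for 24 hr at 37C, then given CellTiter-Fluor for 30 min; viability was read as fluorescence in the reporter wells.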

The target of assay [15] is Peroxisome proliferator-activated receptor delta (Homo sapiens) (UniProt Q03181). The assay can be described thus: qHTS assay to identify small molecule antagonists of the peroxisome proliferator-activated receptor delta (PPARd) signaling pathway (AID 743215; active = well fitted inhibition curve with a large enough effect in the signal ratio in the repeat runs, not every such curve was filed as active; the % refers to the signal ratio;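 note: cells stimulated with agonist L165041 at 300 nM final during compound exposure; series mostly up to about 62 µM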). In short, it runs like this:
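Plated HEK293H PPARd-bla cells rested 5 h at 37 C and 5% CO2. Compound, then agonist L165041 at 300 nM final, was added; 17 h at 37 C followed. Substrate loading, 2 h room temperature, fluorescence measured.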

Assay [16] is described as follows: qHTS assay to identify small molecule agonists of the farnesoid-X-receptor (FXR) signaling pathway - cell viability counter screen (AID 743218). Note: nearly all actives have a fitted effect of over 45% in size. Note: potency is the fitted concentration of half-maximal effect. The essentials:
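Viability of FXR-bla HEK 293T cells is measured by ATP-based CellTiter-Glo luminescence following 16 h compound treatment at 37 C and a prior 2 h room-temperature beta-lactamase substrate step.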

Assay [17] addresses Vitamin D3 receptor (Homo sapiens) (UniProt P11473). The assay can be described thus: qHTS assay to identify small molecule agonists of the vitamin D receptor (VDR) signaling pathway (AID 743222; calls by dose curve). In short, it runs like this: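 Fluorescence from cleaved LiveBLAzer B/G FRET substrate served as readout. VDR-bla cells had been treated 16 h at 37C with test compounds in DMSO, following a 4 h settling period, and substrate was loaded for 2 h at RT.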

For assay [18] the target is unchanged. The experiment in a line: qHTS assay to identify small molecule antagonists of the vitamin D receptor (VDR) signaling pathway (AID 743223; active = well fitted inhibition curve with a large enough effect in the signal ratio in the repeat runs, not every such curve was filed as active; the % refers to the signal ratio). In short, it runs like this: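 Reporter line VDR-bla; stimulus 1alpha,25-(OH)2 vitamin D3, 3 nM final; compound co-addition, 16 h 37C/5% CO2; LiveBLAzer B/G substrate 2 h RT; fluorescence intensity.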
Assay [19] addresses Peroxisome proliferator-activated receptor gamma (Homo sapiens) (UniProt P37231). The assay can be described thus: qHTS assay to identify small molecule agonists of the peroxisome proliferator-activated receptor gamma (PPARg) signaling pathway (AID 743094; active = well fitted activation curve with a large enough effect in the signal ratio in the repeat runs, not every such curve was filed as active; the % refers to the signal ratio). The essentials: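 Reporter activation was scored by fluorescence of cleaved LiveBLAzer B/G substrate (1 h, room temperature) in PPARg-bla HEK293H cells previously treated 17 h at 37C with DMSO-dissolved compounds.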

A short description of assay [20]: qHTS assay for small molecule agonists of the antioxidant response element (ARE) signaling pathway (AID 743202; active = well fitted activation curve with a large enough effect in the signal ratio in the repeat runs, not every such curve was filed as active; the % refers to the signal ratio). In short, it runs like this: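 Steps: seed ARE-bla HepG2 cells (2,000/well); incubate 5 h at 37 C; add compounds by pin tool; incubate 16 h at 37 C; add FRET substrate; read fluorescence after 2 h at RT.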

Structures are written as SMILES. Inconclusive results are not listed. A number with no mark means an inactive call. Calls of active or inactive are those of the source. Unless noted, calls come from the whole dose curve; as a rule, active = well fitted curve in the direction sought with a large enough effect in the repeat runs; inconclusive = weak or mixed curves; inactive = no such curve, though single readings can be large; an effect the other way counts as inactive or inconclusive.

Vitamin D3 receptor (Homo sapiens), sequence (P11473 whole entry, looked up): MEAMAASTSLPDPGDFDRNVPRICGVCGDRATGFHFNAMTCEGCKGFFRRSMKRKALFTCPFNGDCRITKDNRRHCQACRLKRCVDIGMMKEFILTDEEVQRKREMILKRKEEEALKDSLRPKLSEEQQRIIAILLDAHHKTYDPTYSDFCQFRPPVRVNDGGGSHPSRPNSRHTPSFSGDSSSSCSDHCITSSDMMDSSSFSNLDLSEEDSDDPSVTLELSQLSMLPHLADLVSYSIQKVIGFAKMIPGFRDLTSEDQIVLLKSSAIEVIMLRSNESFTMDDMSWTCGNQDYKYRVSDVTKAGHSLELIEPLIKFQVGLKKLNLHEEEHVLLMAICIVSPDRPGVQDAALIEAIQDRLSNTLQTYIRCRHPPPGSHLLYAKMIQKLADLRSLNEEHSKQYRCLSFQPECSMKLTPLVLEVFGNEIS
Bile acid receptor (Homo sapiens), sequence (Q96RI1 whole entry, looked up): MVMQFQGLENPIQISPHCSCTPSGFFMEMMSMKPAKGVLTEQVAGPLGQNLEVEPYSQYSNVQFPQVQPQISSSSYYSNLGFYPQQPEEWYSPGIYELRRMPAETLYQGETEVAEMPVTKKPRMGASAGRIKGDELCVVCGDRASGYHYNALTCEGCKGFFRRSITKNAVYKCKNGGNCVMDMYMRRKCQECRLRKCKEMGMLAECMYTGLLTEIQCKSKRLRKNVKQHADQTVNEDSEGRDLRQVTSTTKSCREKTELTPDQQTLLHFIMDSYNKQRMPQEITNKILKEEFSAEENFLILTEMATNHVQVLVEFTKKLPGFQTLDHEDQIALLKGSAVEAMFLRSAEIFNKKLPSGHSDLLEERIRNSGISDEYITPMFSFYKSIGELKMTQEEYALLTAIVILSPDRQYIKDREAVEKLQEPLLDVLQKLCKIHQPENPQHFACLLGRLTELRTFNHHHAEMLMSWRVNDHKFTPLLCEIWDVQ
Peroxisome proliferator-activated receptor delta (Homo sapiens), sequence (Q03181 whole entry, looked up): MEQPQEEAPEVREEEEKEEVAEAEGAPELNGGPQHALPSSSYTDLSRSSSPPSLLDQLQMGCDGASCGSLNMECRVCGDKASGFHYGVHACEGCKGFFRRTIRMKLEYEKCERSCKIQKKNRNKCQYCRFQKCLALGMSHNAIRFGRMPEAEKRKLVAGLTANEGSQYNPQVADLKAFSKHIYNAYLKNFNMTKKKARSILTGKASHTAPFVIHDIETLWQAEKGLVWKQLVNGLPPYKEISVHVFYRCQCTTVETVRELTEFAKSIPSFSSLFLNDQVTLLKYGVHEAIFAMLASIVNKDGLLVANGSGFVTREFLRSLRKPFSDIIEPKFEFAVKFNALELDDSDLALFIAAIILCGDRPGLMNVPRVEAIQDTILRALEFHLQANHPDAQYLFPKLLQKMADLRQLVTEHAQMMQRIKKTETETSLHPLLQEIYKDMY
Aryl hydrocarbon receptor (Homo sapiens), sequence (P35869 whole entry, looked up): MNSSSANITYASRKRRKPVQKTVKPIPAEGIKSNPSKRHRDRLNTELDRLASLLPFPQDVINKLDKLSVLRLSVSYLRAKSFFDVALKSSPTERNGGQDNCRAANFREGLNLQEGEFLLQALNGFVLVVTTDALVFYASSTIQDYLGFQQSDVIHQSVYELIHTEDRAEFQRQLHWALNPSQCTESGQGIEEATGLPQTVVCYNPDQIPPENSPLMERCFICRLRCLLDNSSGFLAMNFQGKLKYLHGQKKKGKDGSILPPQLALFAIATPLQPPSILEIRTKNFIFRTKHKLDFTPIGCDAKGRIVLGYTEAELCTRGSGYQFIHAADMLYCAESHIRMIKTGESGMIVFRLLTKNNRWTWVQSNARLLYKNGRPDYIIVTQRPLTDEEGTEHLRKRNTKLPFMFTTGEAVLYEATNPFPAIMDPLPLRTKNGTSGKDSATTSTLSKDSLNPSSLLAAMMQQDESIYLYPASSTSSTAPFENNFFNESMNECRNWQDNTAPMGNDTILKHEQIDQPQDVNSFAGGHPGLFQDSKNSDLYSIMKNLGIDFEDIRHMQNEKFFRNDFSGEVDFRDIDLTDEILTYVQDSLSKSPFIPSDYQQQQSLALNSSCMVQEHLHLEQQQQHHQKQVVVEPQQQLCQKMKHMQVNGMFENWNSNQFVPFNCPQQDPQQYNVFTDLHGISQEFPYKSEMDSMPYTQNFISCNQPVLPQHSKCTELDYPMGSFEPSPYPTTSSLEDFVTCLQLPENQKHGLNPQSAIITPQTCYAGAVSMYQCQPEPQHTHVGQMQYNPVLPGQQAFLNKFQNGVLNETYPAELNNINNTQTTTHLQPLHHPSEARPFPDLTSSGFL
Peroxisome proliferator-activated receptor gamma (Homo sapiens), sequence (P37231 whole entry, looked up): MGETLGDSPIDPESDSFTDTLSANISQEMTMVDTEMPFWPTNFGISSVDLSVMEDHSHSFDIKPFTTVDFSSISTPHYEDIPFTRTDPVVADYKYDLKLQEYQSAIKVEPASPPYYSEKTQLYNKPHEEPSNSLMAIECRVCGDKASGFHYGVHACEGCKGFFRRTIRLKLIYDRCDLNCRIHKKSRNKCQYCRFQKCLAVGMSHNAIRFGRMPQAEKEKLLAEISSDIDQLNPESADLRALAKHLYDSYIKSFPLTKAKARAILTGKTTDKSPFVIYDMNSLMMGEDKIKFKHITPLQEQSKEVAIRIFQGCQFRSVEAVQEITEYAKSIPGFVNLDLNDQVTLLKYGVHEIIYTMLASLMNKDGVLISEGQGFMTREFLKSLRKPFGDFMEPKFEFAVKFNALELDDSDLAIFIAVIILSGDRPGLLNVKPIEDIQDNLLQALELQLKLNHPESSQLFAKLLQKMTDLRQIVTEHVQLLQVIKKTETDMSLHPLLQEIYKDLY

Turning to `C#Cc1cccc(Nc2ncnc3cc(OCCOC)c(OCCOC)cc23)c1`, the Potency entry in [1], in [3], in assay [4], in assay [5], in [6] and in assay [7] was “inactive” throughout. For the same molecule, the Potency result in [8], in assay [9], in assay [10], in assay [11], in assay [12] and in assay [13] was “inactive” throughout. In addition, in assay [2], the Potency was 2.66 µM (active).

As to `COc1cccc(N(C)C(=S)Oc2ccc3c(c2)CCCC3)n1`, the Potency result in [1], in assay [2], in [14], in [4], in [5] and in assay [6] was “inactive” each time. Moreover, the Potency entry in assay [9], in [10], in [15], in assay [16], in assay [13] and in assay [17] was “inactive” in each case. In assay [18], the call was inactive.

Take `C[N+]1(CC2COC(c3ccccc3)(C3CCCCC3)O2)CCCCC1` (stereo not given): the Potency result in assay [1], in assay [14], in [19], in assay [3], in assay [4] and in assay [20] was “inactive” throughout. Also, the Potency entry in [5], in [6], in assay [7], in [8], in [10] and in assay [16] was “inactive” throughout. Besides, the Potency result in [13] was “inactive”.

Consider `ClCCOCCOCCCl`, for which the Potency result in assay [1], in assay [2], in assay [19], in assay [3], in assay [4] and in assay [20] was “inactive” throughout. Moreover, the Potency result in assay [5], in assay [6], in assay [7], in [8], in [9] and in assay [10] was “inactive” each time. For the same molecule, the Potency entry in assay [15], in [16], in assay [13] and in [17] was “inactive” throughout. Besides, in assay [18], the molecule was classed as inactive.

On to `CCCCO`, for which the Potency result in assay [1], in [2], in [14], in assay [5], in [6] and in [7] was “inactive” throughout. Also, the Potency result in assay [8], in assay [10], in assay [11], in assay [16], in assay [13] and in assay [17] was “inactive” each time. Besides, the call in [18] was inactive.

On to `O=C(NCCO[N+](=O)[O-])c1cccnc1`, for which the Potency result in assay [1], in assay [14], in [19], in [3], in assay [4] and in [20] was “inactive” each time. Besides, the Potency result in assay [5], in [7], in assay [8], in assay [9], in [10] and in assay [15] was “inactive” each time. For the same molecule, the Potency entry in [16], in assay [13] and in assay [17] was “inactive” throughout.

Take `CCc1c(C(=O)NN2CCCCC2)nn(-c2ccc(Cl)cc2Cl)c1-c1ccc(Br)cc1`: the Potency entry in assay [1], in [2], in assay [14] and in [6] was “inactive” each time. Besides, the Potency in assay [8] is 12.3 µM (active); in assay [16], 24.5 µM (active); in assay [13], 24.5 µM (active).

`Nc1ccc(S(=O)(=O)Nc2ccccc2)cc1`: the Potency result in [1], in assay [14], in assay [19], in assay [3], in [4] and in assay [20] was “inactive” in each case. Also, the Potency entry in assay [5], in assay [6], in assay [8], in assay [9], in assay [10] and in [15] was “inactive” in each case. Further, the Potency entry in assay [16] and in [13] was “inactive” each time.
